Consider 73 compounds from PubChem BioAssay.

Values without a mark were called inactive. How the calls were made is not given here.

This experiment deals with Pantothenate synthetase (Mycobacterium tuberculosis (strain ATCC 25618 / H37Rv)) (UniProt P9WIL5). Description: Recombinant Mtb pantothenate synthetase (PanC) inhibitors, coupled enzyme, confirmatory (AID 375).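 Further: 0% = full reaction with vehicle and 100% = no enzyme background.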 The settings on record: coupled enzyme assay; at 10 µM, stronger effect = higher value.
Chain of Pantothenate synthetase (Mycobacterium tuberculosis (strain ATCC 25618 / H37Rv)) (P9WIL5 whole entry, looked up): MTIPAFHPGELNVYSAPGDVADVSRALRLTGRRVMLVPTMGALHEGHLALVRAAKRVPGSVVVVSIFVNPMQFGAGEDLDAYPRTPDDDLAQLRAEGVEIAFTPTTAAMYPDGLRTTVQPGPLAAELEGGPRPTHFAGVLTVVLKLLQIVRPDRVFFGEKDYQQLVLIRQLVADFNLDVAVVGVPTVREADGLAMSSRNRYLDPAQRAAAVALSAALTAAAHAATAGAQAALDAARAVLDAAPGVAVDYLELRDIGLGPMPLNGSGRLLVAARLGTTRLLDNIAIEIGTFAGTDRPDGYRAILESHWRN

Turning to `CSc1nc(C)c(C(=O)Nc2ccccc2)c(C)c1C#N`, the inhibition was 0%.
For `CCCOc1ccc(C2C(C(=O)c3ccc(C)o3)=C(O)C(=O)N2Cc2cccnc2)cc1` (stereo not drawn), the inhibition was 10%.
Next, `O=C(Nc1nc(-c2ccncc2)cs1)C1COc2ccccc2O1` (stereo not drawn): 0%.
The value for `CN1CCCC(OC(=O)c2ccc3c(c2)OCCO3)C1` (stereo not drawn) was 0%; that for `CCOC(=O)c1cc2c(=O)n3cccc(C)c3nc2n(Cc2ccco2)c1=NC(=O)c1cccnc1` was 0%; that for `CC(O)CN1C(=O)C(CC(=O)Nc2ccc(Cl)cc2)SC1=Nc1ccccc1` (stereo not drawn) was 0%.
Turning to `CCc1noc(C)c1C(=O)NCCc1ccc(OC)c(OC)c1`, the inhibition is 3%.
As to `O=C(Nc1nccs1)c1ccc(Cl)c(S(=O)(=O)N2CCCCC2)c1`, the inhibition was 0%.
On to `Cn1cc(CN2CCc3ccccc3C2)c2ccccc21`, for which the inhibition was 9%.
The value for `CCCNC(=O)c1cc(-c2ccco2)on1` was 2%.
Turning to `Cc1ccc(NC(=O)CSC2=C(C#N)C(c3ccc4c(c3)OCO4)CC(=O)N2)cc1C` (stereo not drawn), the inhibition was 0%.
The value for `CNCCCC1c2ccccc2C=Cc2ccccc21` was 0%; that for `CC1=C(C(=O)N2CCOCC2)C(c2ccccc2F)C2=C(CCCC2=O)N1` (stereo not drawn) was 3%; that for `COc1ccc(NC(=O)c2cc(C(C)C)on2)c(OC)c1` was 0%.
As to `CCC(=O)c1ccc(O)cc1`, the inhibition is 0%.
Take `CCN(Cc1nc2ccccc2c(=O)[nH]1)Cc1nc2cc(OC)c(OC)cc2c(=O)[nH]1`: the inhibition was 0%.
Consider `Cc1cc(O)c(C2(C(F)(F)F)NCCNC2=O)cc1C` (stereo not drawn), for which the inhibition is 5%.
As for `CCSc1nnc(NC(=O)C(CC)(C(F)(F)F)C(F)(F)F)s1`, the inhibition is 0%.
For the compound `O=C(C1CCCO1)N1CCN(S(=O)(=O)c2ccccc2)CC1` (stereo not drawn), the inhibition was 0%.
In the case of `COc1ccc(OC)c(NC(=O)CCN2CCN(c3ccccc3F)CC2)c1`, the inhibition was 4%.
For the compound `Cc1cc(NC(=O)CCCN2C(=O)c3cccnc3C2=O)no1`, the inhibition was 0%.
Next, `CC(C)(C)SCCNC(=O)COc1ccccc1`: 3%; `CCN1CCN(c2nc3c(c(=O)n(C)c(=O)n3C)n2CCSc2ncccn2)CC1`: 0%; `Cn1c(=O)c2c(nc(NCC3CCCO3)n2C)n(C)c1=O` (stereo not drawn): 0%.
The value for `Cc1ccc(S(=O)(=O)N(C)c2ccc(OCC(=O)OCc3c(C)noc3C)cc2)cc1` was 0%; that for `CCC(=O)N(CCCN(C)C)c1nc(-c2cc(OC)ccc2OC)cs1` was 6%.
Turning to `CN(C)CCC(c1ccc(Br)cc1)c1ccccn1` (stereo not drawn), the inhibition is 0%.
Consider `c1ccc(-c2ccc(-c3ccccn3)nn2)nc1`, for which the inhibition was 8%.
For `Cc1cc2ncn(N)c2cc1C`, the inhibition was 9%.
On to `Cc1ccc(NC(=O)COS(=O)c2ccc(C)cc2)cc1` (stereo not drawn), for which the inhibition was 0%.
As to `O=C(COc1ccc(F)cc1Br)N1CCc2ccccc21`, the inhibition was 10%.
Turning to `COc1ccccc1NC(=O)Cc1noc(CSc2cc(C)c3ccccc3n2)n1`, the inhibition is 0%.
In the case of `COc1cccc(-c2cc3nc4c(c(N5CCC6(CC5)OCCO6)n3n2)CCCC4)c1`, the inhibition was 0%.
As for `Oc1c(Cl)cc(Cl)cc1Sc1cc(Cl)cc(Cl)c1O`, the inhibition is 0%.
Next, `Cc1ccc(-c2noc(CN3C(C)CCCC3C)n2)cc1` (stereo not drawn): 0%; `O=C(CS(=O)(=O)c1cn(Cc2ccc(F)cc2)c2ccccc12)N1CCCCC1`: 0%.
For `CCOC(=O)N1CCN(C(=O)COc2cc(=O)n(C)c3ccccc23)CC1`, the inhibition is 0%.
In the case of `COc1cc(C(=O)N2CCC(NC(=O)C(Cc3ccc(C)cc3)NC(C)=O)CC2)cc(OC)c1OC` (stereo not drawn), the inhibition is 3%.
`NC1=NC(c2ccc(Br)cc2)n2c(nc3ccccc32)N1` (stereo not drawn): the inhibition is 0%.
Consider `CCCCOc1ccccc1C1C(C(N)=O)=C(C)Nc2nnnn21` (stereo not drawn), for which the inhibition was 0%.
Consider `CN1C(=O)CC(C(=O)Nc2ccc(F)cc2)SC1=Nc1ccc2c(c1)OCO2` (stereo not drawn), for which the inhibition is 0%.
As for `Cc1ccc(-n2c(N)c(C(N)=O)sc2=S)cc1`, the inhibition is 6%.
Take `CSc1ccc(Cn2nnc(C(=O)NCc3ccccc3)c2N)cc1`: the inhibition is 0%.
As for `CC(CN1CCN(C)CC1)OC(=O)c1ccc(Cl)cc1Cl` (stereo not drawn), the inhibition was 0%.
As for `Nc1nonc1NC(=O)CSc1nc2ccccc2s1`, the inhibition was 0%.
With `CCOc1cc(C(=O)N(C)c2ccccc2)cc(OCC)c1OCC`, the inhibition was 1%.
Regarding `COc1ccc2c(C(=O)CN(C)C3CCCCC3)c[nH]c2c1`, the inhibition is 0%.
The value for `CC(=O)c1n[nH]nc1NC(=O)c1ccccc1` was 0%.
The value for `Cc1cccc(N=C2NC(=O)CS2)c1C` was 0%; that for `COc1ccc(-c2nc(CSCC(=O)N3CCc4ccccc4C3)c(C)o2)cc1OC` was 0%.
For the compound `Cc1csc2ncc(C(=O)Nc3ccccc3Cl)c(=O)n12`, the inhibition is 3%.
Consider `COc1ccccc1OCC(=O)N1CCNC1=O`, for which the inhibition was 0%.
On to `COc1ccc2c(c1)CCc1cc(C(=O)N3CCN(c4ccc(N5CCOCC5)nn4)CC3)sc1-2`, for which the inhibition was 2%.
Turning to `Cc1cccc(OCC(=O)N(Cc2cccs2)C2CCS(=O)(=O)C2)c1C` (stereo not drawn), the inhibition is 3%.
Regarding `COc1c(C(=O)Nc2c(C)n(C)n(-c3ccccc3)c2=O)ccc2ccccc12`, the inhibition was 0%.
As for `CCOC(=O)Nc1ccc2c(c1)N(C(=O)OCCN(C)C)c1ccccc1CC2`, the inhibition is 3%.
The value for `COc1ccc(CNCC(=O)Nc2cc(C)nn2-c2nc(C)cc(C)n2)cc1OC` was 0%; that for `O=C(CSc1nnc(-c2ccccc2)o1)N1CCc2ccccc2C1` was 0%.
Consider `CNC(=O)c1nnn(Cc2ccccc2)c1NC(C)=O`, for which the inhibition was 2%.
On to `Cn1c(Cc2ccccc2)nnc1SCC(=O)N1CCOCC1`, for which the inhibition was 0%.
For `O=C(c1cccnc1)N1CCc2ccccc21`, the inhibition is 3%.
Regarding `CCC(=O)Nc1ccc(F)c(Cl)c1`, the inhibition is 6%.
Turning to `Cc1cc(-c2ccccc2)c2c3c(cn2n1)c(=O)n(C)c(=O)n3C`, the inhibition was 0%.
Consider `Cc1ccc(N=Cc2ccc(O)cc2O)cc1F`, for which the inhibition was 0%.
Next, `CC(=O)c1c(OCC(=O)O)ccc2c(C)cc(=O)oc12`: 0%.
Turning to `COc1cc(C(Nc2ccc3c(c2)OCO3)C(=O)NC2CCCCC2)cc(OC)c1OC` (stereo not drawn), the inhibition is 2%.
The value for `N#CCSCC(=O)Nc1ccc(F)cc1` was 0%.
For the compound `O=S(=O)(Nc1cccc2ncccc12)c1cccs1`, the inhibition was 6%.
For `Cc1ccc2c(c1)NC(=O)C(CC(=O)NCCCN1CCN(c3cc(Cl)ccc3C)CC1)O2` (stereo not drawn), the inhibition was 1%.
On to `CCC(=O)OC1(C#CCOc2ccc(OC)cc2)CCN(C)CC1`, for which the inhibition was 0%.
Take `CSC1=C(C#N)C(c2ccc(Cl)cc2)C2=C(CC(C)(C)CC2=O)N1` (stereo not drawn): the inhibition was 2%.
Take `O=C(CSc1nnc(-c2ccncc2)o1)Oc1ccccc1`: the inhibition was 0%.
Consider `CC1=Nn2c(nnc2-c2ccccn2)SC1`, for which the inhibition was 7%.
